Measured values as given in PubChem BioAssay AID651724 (National Center for Advancing Translational Sciences (NCATS), 2012).
Out of some 340,000 compounds screened, about 1,700 (0.5%) were called active. Roughly 2% stayed inconclusive and do not appear here. No stated cut-off is given here; in the data, active means activity change below about -65%; inconclusive means mostly about -30% to -63%; inactive means weaker than that. Shown is part of a subset that was picked to be rich in actives.

Test system: CtBP / adenovirus E1A interaction (AlphaScreen)
Test: qHTS Assay for Inhibitors of the CtBP/E1A Interaction
Conditions: AlphaScreen GST-E1A/His-CtBP binding, 1536-well; hits give low values
Description: Carboxyl-terminal binding protein (CtBP) is a co-repressor for many transcription factors. […] Our studies have shown that CtBP is overexpressed in multiple human cancers, including lung, breast, and head and neck cancers. In particular, it is over-expressed in 50% of primary lung cancer and 90% of metastatic lesions. CtBP suppresses epithelial-specific genes as well as genes critical for apoptosis, providing the underlying molecular mechanism for its role in tumorigenesis. […] Based on the above data, we hypothesize that 1) CtBP suppresses the pro-apoptotic and epithelial genes, therefore overexpressed CtBP in human cancer cells increases EMT and cancer survival; 2) decreasing CtBP's function represents a targeted therapy for lung cancer and potentially multiple cancer types. As a co-repressor, CtBP binds to E1A and other transcription factors through a conserved peptide motif to carry out its action. Inhibiting this interaction using small molecules can potentially serve as effective cancer therapeutics.
To this end, we have developed a homogenous AlphaScreen assay targeting the CtBP/E1A interaction. We performed a large scale HTS of the Molecular Libraries Small Molecule Repository (MLSMR) to identify inhibitors of the CtBP/E1A interaction as potential anti-cancer therapeutics. Compounds identified can also be used as chemical probes to better understand the biological functions of CtBP.
NIH Chemical Genomics Center [NCGC]
NIH Molecular Libraries Probe Centers Network [MLPCN]
Assay Submitter (PI): Rui Zhao, University of Colorado Denver
The first step of the 5uL AlphaScreen assay is to dispense assay buffer (50 mM Tris, pH 8.0, 300 mM NaCl, 0.05% BSA, 0.02% Tween 20, 1 mM TCEP) into a Greiner 1536 white solid bottom microtiter plate (789175-F). Five microliters is added to Column 1, 4 uL is added to Column 2 and 3 uL is added to Columns 3 through 48. A 5X protein solution (125 nM GST-E1A protein + 125 nM His-tagged CtBP protein) is mixed and 1 uL is dispensed to Columns 3-48. Using a 1536 pintool, 23 nL of compound is transferred to the assay plate and the plate is incubated with a lid at 37 deg C in the dark for two hours. A solution of 5X AlphaScreen beads is mixed (50 ug/mL Glutathione linked donor beads + Nickel chelated acceptor beads) and 1 uL is dispensed to Columns 2-48. The assay plate is incubated for one hour, with a lid, at 37 deg C in the dark. The plate is read using a Perkin Elmer Envision using an AlphaScreen protocol.
On the % scale 0 is the no-effect control and ±100 the full control effect.

| Structure (SMILES) | activity change |
| --- | --- |
| COC(=O)C[C@H]1CC[C@H]2NC[C@@H](O)COC[C@@H]2O1 | -7.3% (inactive) |
| CC(C)c1ccc(-n2c(O)c(/C=N/N3CCOCC3)c(=O)[nH]c2=S)cc1 | -2.7% (inactive) |
| COc1ccccc1-n1c(O)c(C=NC2CC2)c(=O)[nH]c1=O | 7.53% (inactive) |
| COC(=O)C1=C(c2ccc(OCc3ccccc3)cc2)C[C@@H]2CC[C@H]1N2C(=O)NCc1ccc(Cl)cc1 | 0.0513% (inactive) |
| O=C(NCC1=C(c2ccc3ccccc3c2)C[C@@H]2CC[C@H]1N2Cc1ccco1)c1cccs1 | -23.4% (inactive) |
| O=C(N/N=C/c1c(O)n(C2CC2)c(=S)[nH]c1=O)c1ccccc1 | -92.7% (active) |
| COc1ccc(CCn2c(O)c(C=NC3CC3)c(=O)[nH]c2=O)cc1OC | -7.4% (inactive) |
| CCCCC(=O)N/N=C/c1c(O)n(CCC2=CCCCC2)c(=O)[nH]c1=O | -82.9% (active) |
| CCOC(=O)[C@]12Cc3cc(OC)ccc3[C@H]1N(C(C)C)C(=O)c1ccccc12 | -1.62% (inactive) |
| CC/C(=N\NC(=O)c1ccccc1O)c1c(O)n(Cc2ccccc2)c(=O)[nH]c1=O | -5.73% (inactive) |
| O=c1[nH]c(=S)n(C2CC2)c(O)c1/C=N/N1CCOCC1 | -2.5% (inactive) |
| COc1ccc(-n2nnnc2C(c2cccc3ccccc23)N2CCC(n3c(=O)[nH]c4ccccc43)CC2)cc1 (stereo not given) | -14.3% (inactive) |
| O=c1[nH]c2ccccc2n1C1CCN(C(c2ccnc3ccccc23)c2nnnn2Cc2ccccc2)CC1 (stereo not given) | -7.28% (inactive) |
| Cc1cccc(-n2c(O)c(/C=N/N3CCOCC3)c(=O)[nH]c2=S)c1 | 9.2% (inactive) |
| O=C(N/N=C/c1c(O)n(C2CC2)c(=S)[nH]c1=O)c1ccccc1Cl | -92.7% (active) |
| CC(=CCOc1ccc2ccc(=O)oc2c1)C1=CC(=O)C(C)(C)O1 | 1.99% (inactive) |
| COC(=O)CN(CCCl)P1(=O)OCCCN1CCCl (stereo not given) | 2.9% (inactive) |
| CCC(C)n1c(O)c(/C=N/Nc2nc3c(c(=O)n(C)c(=O)n3C)n2C)c(=O)[nH]c1=S (stereo not given) | -83.2% (active) |
| O=c1[nH]c(=O)n(CCc2ccc(F)cc2)c(O)c1/C=N/N1CCCCC1 | -1.47% (inactive) |
| O=C(N/N=C/c1c(O)n(Cc2ccccc2)c(=O)[nH]c1=O)c1ccccc1 | -72.7% (active) |
| O=C1NCN(c2ccccc2)C12CCN(C(c1cccs1)c1nnnn1C1CCCCC1)CC2 (stereo not given) | -7.02% (inactive) |
| CCOC(=O)[C@]12Cc3ccccc3[C@H]1N(C1CCCCC1)C(=O)c1cc(OC)ccc12 | -16.5% (inactive) |
| O=c1[nH]c(=O)n(Cc2ccccc2)c(O)c1/C=N/Nc1c(F)c(F)c(F)c(F)c1F | 4.41% (inactive) |
| COc1cccc(C(c2nnnn2-c2ccc3c(c2)OCCO3)N2CCC3(CC2)C(=O)NCN3c2ccccc2)c1OC (stereo not given) | -13% (inactive) |
| O=c1[nH]c2ccccc2n1C1CCN(C(c2ccccc2)c2nnnn2Cc2ccccc2)CC1 (stereo not given) | -12.7% (inactive) |
